In the library only some 2.8% were active in any assay of this set; here they are far more common.
SENP7 block – blocks the human protease SENP7 | AID 434973 | 330,000 tested, 1.5% active | recombinant SENP7, Z-RLRGG-aminoluciferin luminescence, 40 min | inhibition, % at 5 µM | Q9BQF6;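 active = inhibition above about 50% at the single test dose, limit read from the data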;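 also: plate controls were DMSO with enzyme for no effect and no enzyme buffer wells for full effect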
Target sequence (Q9BQF6 706-1050 limits assumed): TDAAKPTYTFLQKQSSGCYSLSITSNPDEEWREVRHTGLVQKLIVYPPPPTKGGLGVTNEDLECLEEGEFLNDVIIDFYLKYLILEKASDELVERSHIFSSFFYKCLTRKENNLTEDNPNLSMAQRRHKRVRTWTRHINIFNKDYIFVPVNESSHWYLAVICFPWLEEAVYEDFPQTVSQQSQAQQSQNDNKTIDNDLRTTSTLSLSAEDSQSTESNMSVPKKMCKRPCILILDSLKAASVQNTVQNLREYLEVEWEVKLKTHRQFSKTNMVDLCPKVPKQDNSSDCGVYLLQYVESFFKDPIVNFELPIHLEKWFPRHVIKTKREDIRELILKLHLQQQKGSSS
SENP8 block-1 – blocks human SENP8 cleavage of Nedd8 substrate. Q96LD8. recombinant SENP8, Nedd8 substrate fluorescence. inhibition, % at 20 µM. 360,000 tested, 0.64% active. AID 602440; in the data active = inhibition mostly above about 40%, no sharp cut-off; inactive = mostly below about 27%
Target sequence (Q96LD8 whole entry, looked up): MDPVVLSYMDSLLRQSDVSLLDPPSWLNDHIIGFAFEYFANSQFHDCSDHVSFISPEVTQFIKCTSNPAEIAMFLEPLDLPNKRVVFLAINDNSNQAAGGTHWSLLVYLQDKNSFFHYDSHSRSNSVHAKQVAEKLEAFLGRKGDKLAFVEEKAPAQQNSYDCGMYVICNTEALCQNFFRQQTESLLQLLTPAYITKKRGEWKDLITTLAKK
SENP8 block-2 – SENP8 protease inhibition; AID 2540; purified SENP8, Z-RLRGG-aminoluciferin cleavage, luminescence; 330,000 tested, 1.2% active; inhibition, % at 10 µM; in the data active = inhibition above about 50%
HSP90 inh – HSP90 refolding inhibition in rabbit reticulocyte lysate | 290,000 tested, 0.91% active | luciferase refolding luminescence, 3 h | inhibition, % at 5.6 µM;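 active = inhibition above the screen-wide mean plus 3 SD, computed separately per campaign, cut at about 16% in these data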;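 also: 0% = DMSO wells and 100% = 60 µM geldanamycin wells; inhibitors lower the luminescence because luciferase stays unfolded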
SENP6 block – SENP6 protease inhibition; Recombinant SENP6 catalytic domain, aminoluciferin luminescence; inhibition, % at 10 µM; 330,000 tested, 1.8% active;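 active = inhibition above about 50% at the single tested dose, limit read from the data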;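 also: plate controls were DMSO wells with enzyme for no effect and DMSO wells lacking enzyme for full effect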
SENP8 conf – confirmation of human SENP8 protease inhibitors; shares compounds with SENP7 block; Recombinant SENP8, Z-RLRGG-aminoluciferin luminescence, 60 min; inhibition, % at 12.5 µM; 6,200 tested, 40% active; AID 488912;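 active = mean inhibition across replicates above about 50%, limit read from the data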
SENP6 conf – human SENP6 inhibition, confirmed; shares compounds with SENP7 block; recombinant SENP6, Z-RLRGG-aminoluciferin luminescence; inhibition, % at 12.5 µM; 6,200 tested, 58% active
SENP7 conf – confirmation of human SENP7 protease inhibitors. shares compounds with SENP7 block. 6,200 tested, 69% active. inhibition, % at 12.5 µM. recombinant SENP7, Z-RLRGG-aminoluciferin luminescence, 40 min
Casp3 select – inhibits human caspase-3 in SENP selectivity test; shares compounds with SENP7 block; purified caspase-3, Z-DEVD-aminoluciferin luminescence, 60 min; inhibition, % at 12.5 µM; 6,200 tested, 60% active;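 active = mean inhibition above about 50%, limit read from the data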;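 also: plate controls were enzyme with DMSO for no effect and wells without caspase-3 for full effect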
Target sequence (P42574 28-227 limits assumed): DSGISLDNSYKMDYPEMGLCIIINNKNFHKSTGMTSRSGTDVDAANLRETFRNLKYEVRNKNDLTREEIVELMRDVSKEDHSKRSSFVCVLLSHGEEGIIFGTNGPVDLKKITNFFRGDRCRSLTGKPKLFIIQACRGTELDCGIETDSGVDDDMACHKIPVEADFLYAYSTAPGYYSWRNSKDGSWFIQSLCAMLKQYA
Luc interf – luminescence interference (SENP counter-screen); shares compounds with SENP7 block; Pre-incubated SENP8/Z-RLRGG-aminoluciferin, luciferase luminescence interference; inhibition, % at 12.5 µM; 6,200 tested, 39% active; AID 488919;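 active = mean inhibition above about 50% when retested at one dose, limit read from the data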;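 also: plate controls were DMSO wells with completed reaction for no effect and substrate without enzyme for full effect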
Active calls of the source: *; · = not tested or not shown.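 The calls were made as follows, unless noted: active = mean inhibition above about 50% in the one-dose retest (limit read from the data); inactive = the rest.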

SMILES | SENP7 block | SENP8 block-1 | SENP8 block-2 | HSP90 inh | SENP6 block | SENP8 conf | SENP6 conf | SENP7 conf | Casp3 select | Luc interf
CCOC(=O)c1c(N)n(CCOC(=O)c2cccs2)c2nc3ccccc3nc12 | 47.1 | -282.4 | 42.7 | 6.0 | 84.3* | 7.8 | 6.0 | 9.5 | 4.5 | 0.0
CC(=O)OCCn1c(C)[n+](CCOC(C)=O)c2cc(Cl)c(Cl)cc21 | 2.6 | 10.1 | 12.2 | 0.4 | 7.1 | · | · | · | · | ·
CC(=O)Nc1ccc(-c2csc(-c3cccnc3)n2)cc1 | 51.4* | -264.2 | 26.8 | 7.1 | 40.8 | 24.2 | 48.3 | 83.9* | 62.0* | 11.9
CCOc1ccc(N=Cc2c(O)c3ccccc3oc2=O)cc1 | 93.2* | -20.2 | 82.9* | -1.5 | 91.4* | 42.2 | 42.5 | 55.8* | 38.5 | 6.8
Cc1cccc(/C=C\c2nc3ccccc3c(=O)[nH]2)c1 | 98.7* | -80.1 | 79.8* | 2.2 | 88.8* | 54.9* | 49.2 | 54.4* | 74.5* | 10.2
CCOc1ccc(S(=O)(=O)/N=C(\N)c2ccccc2)cc1 | -10.6 | 21.5 | -2.5 | 0.5 | -7.9 | · | · | · | · | ·
COc1cc2cc(NC(C)=O)cc(NCc3ccccc3)c2cc1OC | 46.6 | -312.6 | 70.3* | -2.7 | 75.2* | 10.4 | 31.2 | 13.1 | 6.5 | -7.1
O=[N+]([O-])c1ccc(Cl)c(S(=O)(=O)Nc2cccc(-c3ccc(N4CCCC4)nn3)c2)c1 | 41.8 | 6.6 | 86.3* | · | 92.0* | 47.4 | 90.8* | 97.7* | 85.9* | 13.1
CCCCCCSC1=C(C#N)C(=O)NC2(CCCCC2)S1 | -1.2 | 39.6 | 59.2* | -1.9 | 34.6 | 7.9 | 86.9* | 94.5* | 39.5 | 88.5*
CCN1C(=O)[C@@H]2[C@@H](c3ccc(-c4cccc(Cl)c4)c(OC)c3)N3CCCC[C@@]3(C(=O)OC)[C@@H]2C1=O | -0.9 | 2.5 | -3.5 | · | -5.1 | · | · | · | · | ·
COc1ccc(N(C(=O)c2ccco2)S(=O)(=O)c2cccc([N+](=O)[O-])c2)cc1 | -9.1 | 13.2 | -1.7 | 2.5 | 1.9 | · | · | · | · | ·
Fc1ccccc1-c1cc2ncccc2cn1 | 38.9 | 7.1 | 26.6 | · | 39.0 | · | · | · | · | ·
C(=N\Nc1ccccn1)/c1ccc2c(c1)OCCO2 | 83.2* | -4.3 | 71.6* | 4.5 | 85.6* | 81.2* | 80.1* | 96.6* | 84.1* | 16.7
O=C(Nc1sc2c(c1C(=O)O)CCCC2)c1ccc(F)cc1 | 33.1 | -66.0 | 75.5* | -1.2 | 87.7* | 88.5* | 86.5* | 94.3* | 80.3* | 78.1*
Cc1cc2nc(-c3ccc(SCC(=O)Nc4ccc(S(=O)(=O)NC5CC5)cc4)nc3)[nH]c2cc1C | 63.5* | -418.1 | 1.4 | -2.5 | 28.8 | 12.6 | 18.5 | 77.8* | 39.1 | 19.9
NS(=O)(=O)c1ccc(CCNC(=O)CNC(=O)c2ccc(Oc3ccccc3)cc2)cc1 | -2.2 | 13.2 | 6.9 | -3.0 | -16.4 | · | · | · | · | ·
Cc1nc2cc(-c3ccc(Br)cc3)[nH]n2c(=O)c1Cl | 26.5 | -3.4 | 74.5* | -1.8 | 81.6* | -0.1 | 2.1 | 3.4 | 11.1 | 10.1
Cc1ccc2nsnc2c1S(=O)(=O)N(CCO)Cc1cc2cc3c(cc2[nH]c1=O)OCCO3 | 70.8* | -165.0 | -5.1 | 5.7 | -32.2 | -10.0 | -6.0 | -12.8 | -1.7 | 1.5
Nc1ccc(-c2nc3cc([N+](=O)[O-])ccc3o2)cc1 | 56.1* | -424.2 | 38.1 | 5.7 | 63.2* | 10.9 | 43.0 | 85.0* | 53.7* | 10.1
Cc1ccc(/C=N/Nc2nc3ccccc3[nH]2)s1 | 7.3 | -99.6 | 55.9* | 9.8 | 56.1* | 68.5* | 60.9* | 84.5* | 43.6 | 71.3*
CS(=O)(=O)c1cccc(C(=O)Nc2ccc(-c3nc4ccccc4[nH]3)cc2)c1 | 9.6 | -334.2 | -5.0 | -0.6 | 0.6 | · | · | · | · | ·
Cc1cccc(NC(=O)c2cc(NC(=O)C3CCCCC3C(=O)O)ccc2N2CCCCC2)c1 (stereo not given) | 3.6 | -92.5 | 9.6 | -4.6 | -5.3 | · | · | · | · | ·
CN(Cc1cc(=O)[nH]c2ccccc12)C(=O)c1ccccc1 | 5.3 | -4.4 | -5.6 | -4.2 | -16.2 | · | · | · | · | ·
CCOc1ccc(N=NC2C(=O)N(C(N)=S)N=C2C)cc1 (stereo not given) | 87.8* | 14.4 | 93.2* | 8.7 | 97.0* | 70.7* | 96.6* | 101.7* | 97.1* | 90.0*
O=C(Nc1cccc(S(=O)(=O)N2CCCCCC2)c1)c1ccc2ccccc2n1 | -4.9 | -18.2 | 6.0 | 3.5 | 2.6 | · | · | · | · | ·
SMILES | SENP7 block | SENP8 block-1 | SENP8 block-2 | HSP90 inh | SENP6 block | SENP8 conf | SENP6 conf | SENP7 conf | Casp3 select | Luc interf
O=C(NCCOc1ccccc1)c1ccc2n[nH]nc2c1 | 31.7 | -1.5 | 50.3* | · | 57.8* | 68.3* | 67.7* | 86.7* | 87.3* | 71.6*
CCc1ccc(C(=O)C(C)OC(=O)c2nn(C)c(=O)c3ccccc23)cc1 (stereo not given) | 1.3 | 11.4 | 15.0 | · | -11.1 | · | · | · | · | ·
Cc1ccsc1/C=N/n1cnc2sc(C)c(C)c2c1=O | 45.6 | 20.9 | 42.6 | -5.1 | 70.4* | 23.0 | 19.8 | 21.7 | 28.6 | 8.3
O=C1/C(=C/c2ccc([N+](=O)[O-])cc2)Oc2cc(O)ccc21 | 62.5* | 25.4 | 56.8* | -1.2 | 69.6* | 11.2 | 47.4 | 51.0* | 26.4 | 53.4*
CCCCNc1cc(NC(C)=O)cc2cc(OC)c(OC)cc12 | -10.3 | -272.0 | 31.9 | 2.1 | 50.5* | 27.4 | 55.0* | 14.7 | 2.4 | 0.6
O=C(N/N=C/c1ccccc1Cl)c1n[nH]c2c1CCCC2 | 98.2* | 10.6 | 85.8* | 20.1* | 68.8* | -9.6 | -2.1 | -1.9 | 26.2 | -14.2
O=C(O)c1cccc(NC(=O)c2ccc3c(c2)C(=O)N(C2CCCCC2)C3=O)c1 | 97.2* | -0.4 | 93.0* | 8.9 | 94.7* | 83.4* | 81.0* | 100.2* | 61.7* | 49.9
Oc1[nH]c2ccccc2c1N=Nc1ccccc1Cl | · | 21.7 | · | · | · | · | · | · | · | ·
Nc1ccc(C(=O)Nc2ccc3c(O)cc(S(=O)(=O)O)cc3c2)cc1 | · | -24.5 | · | · | · | · | · | · | · | ·
COc1cccc(OC)c1OCCOc1ccc(C(=O)c2ccccc2)cc1 | -9.0 | 16.2 | -14.1 | -0.8 | -41.8 | · | · | · | · | ·
O=c1[nH]c(/C=C/c2ccc(Br)cc2)nc2ccccc12 | 89.3* | -242.2 | 31.2 | 0.1 | 21.9 | 17.7 | 21.0 | 15.0 | 21.2 | -2.1
CCC(=O)Nc1cccc(-c2ccc(N3CCN(C)CC3)nn2)c1 | 2.7 | 6.9 | -6.4 | 11.1 | -1.5 | · | · | · | · | ·
CCOc1[nH]n(-c2ccccc2)c(=O)c1C=Nc1ccc(C)cc1 | -3.4 | 21.7 | -11.8 | -0.3 | -10.5 | · | · | · | · | ·
O=C(Nc1ccc2nccnc2c1)c1cnccn1 | -1.0 | -39.2 | -20.6 | 10.5 | -4.3 | · | · | · | · | ·
COc1ccc(CNc2nc3ccccc3n2C)c(O)c1 | 68.4* | 1.7 | 41.3 | -2.1 | 64.5* | 66.6* | 64.9* | 90.3* | 73.1* | 71.4*
